Measured values: the supplement of paper PMC11402862

Test system: PPARalpha LBD (GAL4 fusion)
Assay: luciferase reporter transactivation, fold of solvent control; higher = stronger receptor activation
Details: HEK293T, exposure time: 24 h
Procedure: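 HEK293T cells were transiently transfected with a GAL4-DBD fused to the ligand-binding domain of a human nuclear receptor (PPARα, PPARγ, PPARδ, FXR, LXRα, PXR, RARα or CAR), the GAL4-(UAS)5-TK firefly luciferase reporter and a Renilla luciferase normalisation plasmid. Cells were exposed to compound for 24 h in 0.5% DMSO. Firefly/Renilla luciferase was expressed as fold of the solvent control (=1). Values are the mean of 2-3 biological replicates; receptor agonists were used as positive controls.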

| SMILES | luciferase reporter transactivation (concentration: 1 µM) | luciferase reporter transactivation (concentration: 2.5 µM) | luciferase reporter transactivation (concentration: 5 µM) | luciferase reporter transactivation (concentration: 10 µM) | luciferase reporter transactivation (concentration: 100 µM) | luciferase reporter transactivation (concentration: 25 µM) | luciferase reporter transactivation (concentration: 50 µM) | luciferase reporter transactivation (concentration: 250 µM) | luciferase reporter transactivation (concentration: 500 µM) |
| --- | --- | --- | --- | --- | --- | --- | --- | --- | --- |
| NS(=O)(=O)C(F)(F)C(F)(F)C(F)(F)C(F)(F)C(F)(F)C(F)(F)C(F)(F)C(F)(F)F [perfluorooctane sulfonamide] | 0.788 | 0.548 | 0.904 | 0.796 | 1.2 | – | – | – | – |
| O=C(O)C(F)(F)C(F)(F)F [perfluoropropanoic acid] | 1.08 | – | 1.01 | 1.07 | 1.78 | 1.03 | 1.12 | 1.42 | 1.98 |
